# GPR151 ag = activators of human GPR151, primary screen, cell-based, PathHunter beta-arrestin, luminescence; hit rate 1% among 650,000; activation, % at 11.2 µM; AID 1508602, 2020; PathHunter beta-arrestin GPR151 cells; in the data active means activation above about 4.9%;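 further: 0% = median of compound wells and 100% = cells with positive control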
# FBW7 activator = FBW7 E3 ligase activators, primary screen, biochemical, AlphaScreen, human; F-box/WD repeat-containing protein 7 (Homo sapiens), Q969H0; AlphaScreen FBW7–phospho-cyclin E peptide binding, activator screen; hit rate 0.13% among 650,000; normalized activity (activation), % at 26.1 µM; in the data active means normalized activity above about 1.9%;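 further: purified mutant Fbw7 with reduced substrate affinity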
# Target sequence (Q969H0 whole entry, looked up): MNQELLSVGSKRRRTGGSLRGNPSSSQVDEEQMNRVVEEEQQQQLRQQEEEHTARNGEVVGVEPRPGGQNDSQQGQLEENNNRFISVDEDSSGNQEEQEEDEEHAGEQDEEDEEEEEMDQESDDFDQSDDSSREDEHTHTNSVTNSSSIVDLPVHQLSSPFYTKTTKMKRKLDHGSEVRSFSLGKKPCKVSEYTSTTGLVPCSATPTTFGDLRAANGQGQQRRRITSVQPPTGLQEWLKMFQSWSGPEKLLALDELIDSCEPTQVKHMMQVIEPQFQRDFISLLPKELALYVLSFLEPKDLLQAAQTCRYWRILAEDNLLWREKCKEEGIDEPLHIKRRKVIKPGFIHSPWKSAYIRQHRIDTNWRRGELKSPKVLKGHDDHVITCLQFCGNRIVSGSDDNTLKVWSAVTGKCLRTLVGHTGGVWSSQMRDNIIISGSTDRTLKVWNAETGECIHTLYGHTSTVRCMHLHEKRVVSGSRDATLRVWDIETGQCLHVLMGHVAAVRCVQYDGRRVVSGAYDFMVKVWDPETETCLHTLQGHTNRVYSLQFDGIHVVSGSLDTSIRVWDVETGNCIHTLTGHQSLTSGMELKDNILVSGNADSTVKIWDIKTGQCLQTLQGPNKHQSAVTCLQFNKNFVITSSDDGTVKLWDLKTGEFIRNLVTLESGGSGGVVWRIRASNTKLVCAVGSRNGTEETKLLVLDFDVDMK
# MITF primary = MITF inhibitors, primary screen, biochemical, AlphaScreen, human | Microphthalmia-associated transcription factor (Homo sapiens), O75030 | AlphaScreen MITF homodimerization, bead proximity signal | inhibition, % at 2.6 µM | hit rate 0.91% among 650,000 | AID 1259374, 2018; in the data active means inhibition above about 50%;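 further: 0% = vehicle wells with protein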
# TEAD-YAP inh = TEAD-YAP interaction inhibition, primary screen, TEAD-YAP interaction inhibitor project, luminescence, HEK-TIYL cells | TEAD-Gal4/YAP UAS-luciferase luminescence | inhibition, % at 9.12 µM | hit rate 1.4% among 640,000 | AID 1259422, 2018; in the data active means inhibition above about 32%;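 further: 0% = median of test compound wells and 100% = reference inhibitor wells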
# Starred values were filed as active, the others as inactive; . = no result given. Sampled rows, rich in hits. Any-hit rate of the full collection: about 3.5%.
SMILES,GPR151 ag,FBW7 activator,MITF primary,TEAD-YAP inh
N#CC1=C(N)OC(c2ccccc2)=C(n2nnnc2N)C1c1cccnc1 (configuration not stated),1,0,-5,-3
COC(=O)c1cccc(C(=O)N2CCCC(N3CCN(c4ccccc4OC)CC3)C2)c1 (configuration not stated),1,0,1,-1
COc1cccc(/C=N/NC(=O)CSc2cc(C)nc3c(C)cccc23)c1O,1,0,8,32*
Cc1cc(C(=O)COC(=O)C2COc3ccccc3O2)c(C)n1Cc1ccco1 (configuration not stated),0,0,-2,-12
CCc1ccc(C(=O)COC(=O)c2ccccc2[N+](=O)[O-])cc1,-2,1,13,55*
Cc1cc(C)nc(/N=C(\N)Nc2ccccc2-c2ccccc2)n1,1,0,1,43*
O=S(=O)(c1cccc(-c2nn3c(-c4ccccc4)nnc3s2)c1)N1CCCC1,1,0,24,0
O=C(NC1CCN(Cc2ccccc2)CC1)c1cccc(-c2ccc(N3CCOCC3)nc2)c1,1,0,0,-40
Cc1cc(C(=O)COc2ncnc3sccc23)c(C)n1CC1COc2ccccc2O1 (configuration not stated),-1,0,14,5
CC(C)C(=O)Nc1nc2ccc(F)cc2s1,0,0,-1,-42
CC(C)(C)c1ccc(/C=N\NC(=O)Cn2nnc3ccccc32)cc1,-1,0,10,-2
CCS(=O)(=O)c1nnnn1-c1ccccc1F,0,0,1,-10
COc1ccc(SCCCC(=O)Nc2nc3c(s2)CCCC3)cc1,0,0,7,-4
CC(c1ccon1)N(C)C(=O)c1cccc(OC2CCN(CC(C)(C)C)CC2)c1 (configuration not stated),1,0,4,4
Cc1cc(S(=O)(=O)N(C)C2CCCCC2)ccc1-n1cnnn1,-1,0,4,52*
c1ccc(Nc2nc3nonc3nc2Nc2ccccc2)cc1,0,0,14,36*
COc1cc([N+](=O)[O-])cc(/C=N/NC(=O)c2cc(-c3ccccc3)n[nH]2)c1O,0,0,22,2
Cc1ccc2nc(Cl)c3cc(C(=O)N4CCN(C)CC4)sc3c2c1,0,0,8,-4
CCn1c2cc(C)sc2c2cnn(CCN3CCCC3)c(=O)c21,1,0,1,6
c1ccc(Nc2nc(NC3CC3)c3ncn(-c4ccsc4)c3n2)cc1,-1,0,1,49*
O=C(Nc1nc2ccccc2s1)c1ccccc1,-8,0,0,32*
COc1ccc(Cc2cnc(NC(=O)COc3ccccc3OC)s2)cc1,1,1,-1,48*
CC(C)CC(=O)NC(c1ccc2c(c1)OCO2)c1ccc2cccnc2c1O (configuration not stated),-1,-1,22,84*
COc1ccc(CN2CCN(Cc3cc(OC)c4c(c3)OCO4)CC2)cc1OC,0,0,34,9
CC(C)C(=O)Nc1cccc(C(=O)Nc2nnc(CCc3ccccc3)s2)c1,1,0,7,47*
SMILES,GPR151 ag,FBW7 activator,MITF primary,TEAD-YAP inh
CCCCCCNc1nc2c(c(=O)[nH]c(=O)n2C)n1CCC(C)C,2,0,9,16
N=c1sccn1CC(=O)c1ccc2c(c1)OCCO2,-7,0,-13,35*
O=c1[nH]c2ccccc2n1CCCN1CCCCC1,1,0,-5,-2
Cc1cnc(Nc2ccc3ncccc3c2)nc1Nc1ccc2c(c1)OCO2,1,1,14,44*
O=C(Nc1ccc2c(c1)OCO2)c1cccc(Nc2ccc3ncccc3c2)c1,-1,0,10,-34
N#CC1=C(N)C(C#N)(C#N)C(c2ccc(O)cc2)C2CCCC=C12 (configuration not stated),0,0,-10,11
O=C(Nc1ccc(N2CCOCC2)cc1)C1CCN(c2ccc(Nc3ccc4ncccc4c3)nn2)CC1,3,0,37,40*
C[C@@H]1CN(C(=O)Nc2cccc(Nc3nccc(-c4ccc(N5CCC(O)CC5)c(C#N)c4)n3)c2)C[C@H](C)O1,-1,1,15,40*
COc1ccccc1CC(=O)Nc1ccc(C)cc1C,-2,0,-13,-2
CCOC(=O)C1(NC(=S)N2CCOCC2)Sc2cc(C)ccc2NC1=O (configuration not stated),1,0,-2,52*
N#C/C(=C\c1cccc(Cl)c1Cl)c1nn(CCO)c(N)c1C#N,1,0,9,49*
c1csc(CNc2ccc(-c3nc4ccccc4s3)cc2)c1,-6,0,1,86*
O=C(NCCCn1ccnc1)C1CC12CCN(C(=O)C1(c3ccccc3)CCCCC1)CC2 (configuration not stated),1,0,11,38*
O=C(NCCOc1ccc(Cl)cc1)c1ccco1,0,2.3*,18,-5
N#CCCn1cc(/C=N/NC(N)=S)c(-c2cccs2)n1,1,0,8,4
NC(=O)c1ccsc1NC(=O)CSc1nnc(-c2ccco2)n1-c1ccccc1,1,0,5,43*
CCc1ccc(N=C2N=C(N)c3ccccc32)cc1,2,0,1,-31
C/C(=N\NC(=O)c1ccccc1O)c1ccccc1F,-2,1,12,-14
COc1ccccc1CNc1cc(C)ccc1OC,0,0,62*,-2
COc1cccc(C2=NN3C(C2)c2cccc(OC)c2OC3c2cccc(Cl)c2)c1 (configuration not stated),1,0,4,29
Cc1onc(-c2c(Cl)cccc2Cl)c1C(=O)Nc1ccccc1C(C)C,0,0,-9,2
CCOC(=O)C1=C(C)NC(=O)NC1c1cc(O)ccc1Br (configuration not stated),0,0,-4,11
O=C(CCl)NCc1c(Cl)cccc1-n1cccc1,-1,0,4,35*
CCCN1C(SCC(=O)NC2CCCCC2)=NS(=O)(=O)c2ccccc21,1,1,10,-1
CCOC(=O)c1ccccc1Nc1cn(C(C)=O)c2ccccc12,0,0,14,52*
SMILES,GPR151 ag,FBW7 activator,MITF primary,TEAD-YAP inh
Cc1cc(C)c(NC(=O)/C=C/C(=O)O)c(C)c1,0,0,8,0
O=C(C1CCCC1)N1CCC(c2nc3c(nnn3Cc3ccccc3)c(=O)[nH]2)CC1,0,0,14,-2
CC(=O)N1CCSc2cc(S(=O)(=O)Nc3ccc(C(C)C)cc3)ccc21,0,0,-10,-10
NC1CCN(c2ccnc(NC(=O)Cc3ccc4c(c3)OCO4)c2)CC1,3,-1,0,7
CCCCCOC(=O)c1cc(-c2ccc(OC)cc2)nc2ccc(Cl)cc12,0,0,10,1
CCOC(=O)c1c(NC(=O)COc2ccc(Cl)cc2Cl)sc(C(=O)Nc2ccc(C)cc2C)c1C,0,0,5,-2
COc1ccc2oc(-c3ccccc3Cl)cc(=O)c2c1,-5,2.6*,6,49*
Cc1cc(S(=O)(=O)NCc2ccncc2)c(C)cc1Br,0,1,13,32
C#CC(O)(c1ccc(OC)cc1)c1ccc(OC)c2ccccc12 (configuration not stated),0,0,0,56*

# Screening results from PubChem BioAssay.
